Source: PubChem BioAssay (NCI)
Where “and” joins values, the source holds several entries; their conditions need not be identical. Equal values may be shown once. Compounds without any hit were thinned out: in the full panel of roughly 79,000, 15% have a hit. Some compounds were tested as several samples or in several runs, with calls that do not always agree. Calls of active or inactive are those of the source. Cut-off read from the data, not from the text of the source: active = growth inhibition above about 70%; inactive = the rest.

What was measured:
[1] = NCI Yeast Anticancer Drug Screen. Data for the rad50 strain (AID 155);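 note: 0% = growth of vehicle-only cultures of the same strain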; conditions: S. cerevisiae rad50 strain growth inhibition, stronger effect = higher value
Outline: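 Genetically altered yeast (DNA repair pathway); compound treatment; growth inhibition vs vehicle ctrl.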

[2] = NCI Yeast Anticancer Drug Screen. Data for the mec2-1 strain (AID 157); conditions: S. cerevisiae mec2-1 strain, stronger effect = higher value
Outline: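 Each compound was tested on mec2-1 yeast, a strain altered in DNA damage repair or cell cycle control. Growth inhibition is reported relative to vehicle.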

[3] = NCI Yeast Anticancer Drug Screen. Data for the sgs1 mgt1 strain (AID 161);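 note: 0% = growth of cultures given vehicle only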; conditions: S. cerevisiae sgs1 mgt1 strain, stronger effect = higher value
Outline: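 Genetically altered yeast, compound exposure, growth inhibition relative to vehicle.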

[4] = NCI Yeast Anticancer Drug Screen. Data for the cln2 rad14 strain (AID 165);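 note: 0% = growth equal to vehicle treated cultures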; conditions: S. cerevisiae cln2 rad14 strain, stronger effect = higher value
Outline: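 Test compounds were added to cln2 rad14 yeast cultures; inhibition of growth was then determined by comparison with vehicle treatment.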

[5] = NCI Yeast Anticancer Drug Screen. Data for the bub3 strain (AID 167); conditions: S. cerevisiae bub3 mutant strain, stronger effect = higher value
Outline: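 Yeast carrying a defined mutation is treated with each compound, and growth is compared with that of vehicle-exposed cells to give inhibition.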

[6] = NCI Yeast Anticancer Drug Screen. Data for the wt2 strain (AID 169);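 note: 0% = growth of vehicle-treated yeast cultures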; conditions: S. cerevisiae wt2 strain growth inhibition, stronger effect = higher value
Outline: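 The panel's yeast strains carry defined changes in DNA repair or cell cycle genes. Each strain is grown with compound, and growth loss is scored relative to vehicle.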

[7] = NCI Yeast Anticancer Drug Screen. Data for the mlh1 rad18 strain (AID 175); conditions: S. cerevisiae mlh1 rad18 strain growth inhibition, stronger effect = higher value
Outline: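 Inhibition values reflect reduced growth of mutant yeast versus vehicle-treated controls following compound exposure; the mutations affect DNA damage repair.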

[8] = at 5.0 µM (retest, dose inferred, filed as 0.5)
[9] = at 50.0 µM (retest, dose inferred, filed as 5.0)

Measured: growth inhibition

Cc1c(C)c(CCl)c(C)c(C)c1CCl
inactive: [1]; [8] 53% | [3]; [8] 1% | [3]; [9] 43% | [4]; [8] 34% | [5]; [8] 14% | [5]; [9] 39% | [5]; at 50.0 µM 61.5% | [6]; at 1.2 µM 0% | [6]; at 3.7 µM 25% | [7]; [8] 66%
active: [1]; [9] 95% | [1]; at 50.0 µM 87.7% | [2]; [8] 71% | [2]; [9] 96% | [2]; at 50.0 µM 86% | [3]; at 50.0 µM 75.2% | [4]; [9] 84% | [4]; at 50.0 µM 72.5% | [6]; at 11.0 µM 71% | [6]; at 33.0 µM 82% | [6]; at 100.0 µM 83% | [7]; [9] 95% | [7]; at 50.0 µM 82%

CN(C)CCNc1ccc(CO)c2oc3ccc(O)cc3c(=O)c12
inactive: [1]; [8] 17% | [1]; [9] 41% | [1]; at 50.0 µM 26.5% | [2]; [8] 13% | [2]; [9] 41% | [2]; at 50.0 µM 59.9% | [3]; [8] 13% | [3]; [9] 36% | [3]; at 50.0 µM 9.95% | [4]; [8] 22% | [4]; [9] 28% | [4]; at 50.0 µM -14.1% | [5]; [8] 15% | [5]; [9] 66% | [5]; at 50.0 µM 49% | [7]; [8] 21% | [7]; [9] 63%

Nc1cc2ccccc2cc1Br
inactive: [1]; [8] 43% | [2]; [8] 30% | [2]; [9] 62% | [2]; at 50.0 µM 42.9% | [3]; [8] 14% | [3]; [9] 26% | [4]; [8] 54% | [4]; [9] 44% | [4]; at 50.0 µM 41.6% | [5]; [8] 22% | [5]; [9] 52% | [6]; at 1.2 µM -13% | [6]; at 3.7 µM -17% | [6]; at 11.0 µM -17% | [6]; at 33.0 µM 12% | [7]; [8] 40% | [7]; at 50.0 µM 45%
active: [1]; [9] 73% | [1]; at 50.0 µM 81% | [3]; at 50.0 µM 71.8% | [5]; at 50.0 µM 74.7% | [6]; at 100.0 µM 97% | [7]; [9] 82%

CN1C(c2ccccc2)CC(=NOCc2ccccc2)CC1c1ccccc1 (stereo unspecified)
inactive: [4]; [8] 65%
active: [1]; [8] 83% | [1]; [9] 96% | [1]; at 50.0 µM 78.5% | [2]; [8] 94% | [2]; [9] 97% | [2]; at 50.0 µM 83.8% | [3]; [8] 76% | [3]; [9] 97% | [3]; at 50.0 µM 88.8% | [4]; [9] 97% | [4]; at 50.0 µM 86.6% | [5]; [8] 78% | [5]; [9] 96% | [5]; at 50.0 µM 84% | [7]; [8] 94% | [7]; [9] 96%

CS(=O)(=O)OCCN(CCOS(C)(=O)=O)c1ccc(C=Nc2ccc(-c3csc(Cc4ccccc4)n3)cc2)c(Cl)c1
active: [1]; [9] 95% | [1]; at 50.0 µM 71.2% | [2]; [9] 93% | [2]; at 50.0 µM 76.6% | [3]; [9] 83% | [3]; at 50.0 µM 71% | [4]; [9] 85% | [4]; at 50.0 µM 77% | [5]; [9] 78% | [5]; at 50.0 µM 76% | [7]; [9] 94%
inactive: [1]; [8] 16% | [2]; [8] 7% | [3]; [8] -22% | [4]; [8] 7% | [5]; [8] -35% | [7]; [8] 15%

O=C1c2ccccc2-n2c1nc1ccccc1c2=O
inactive: [1]; [8] 18% | [2]; [8] 14% | [2]; [9] 48% | [2]; at 50.0 µM 57% | [3]; [8] 21% | [3]; [9] 39% | [3]; at 50.0 µM 29.2% | [4]; [8] 30% | [4]; [9] 43% | [4]; at 50.0 µM 17.9% | [5]; [8] 32% | [5]; [9] 57% | [5]; at 50.0 µM 53.1% | [7]; [8] 23% | [7]; [9] 62%
active: [1]; [9] 83% | [1]; at 50.0 µM 74%

Cc1ccc2c(c1)C1(C)OC(C=CC1=O)O2 (stereo unspecified)
active: [1]; [8] 88% | [1]; [9] 100% | [1]; at 50.0 µM 88.2% | [2]; [8] 97% | [2]; [9] 99% | [2]; at 50.0 µM 91% | [3]; [8] 91% | [3]; [9] 100% | [3]; at 50.0 µM 91% | [4]; [8] 82% | [4]; [9] 99% | [4]; at 50.0 µM 90.5% | [5]; [8] 97% | [5]; [9] 100% | [5]; at 50.0 µM 87.8% | [7]; [8] 94% | [7]; [9] 99%

NNc1ccc2ccccc2c1
inactive: [1]; [8] 28% | [2]; [8] 4% | [2]; [9] 56% | [3]; [8] 13% | [3]; [9] 57% | [4]; [8] 16% | [4]; [9] 30% | [5]; [8] 16% | [7]; [8] 33%
97.2% (active) and 25.7% (inactive): [7]; at 50.0 µM
90.2% (active) and 29.1% (inactive): [4]; at 50.0 µM
95.5% (active) and 26.1% (inactive): [3]; at 50.0 µM
85.6% (active) and 2.95% (inactive): [2]; at 50.0 µM
97.2% (active) and 22.5% (inactive): [1]; at 50.0 µM
active: [1]; [9] 86% | [5]; [9] 77% | [7]; [9] 91%
91.2% (active) and 21.1% (inactive): [5]; at 50.0 µM

C/C(N=NC(=S)N1CCCCCC1)=C1\C=CC=CN1O
active: [1]; at 50.0 µM 72.9% | [2]; at 50.0 µM 74.2%
inactive: [1]; [8] 17% | [1]; [9] 38% | [2]; [8] 12% | [2]; [9] 31% | [3]; [8] 14% | [3]; [9] 27% | [3]; at 50.0 µM 68.4% | [4]; [8] 19% | [4]; [9] 31% | [4]; at 50.0 µM 30.6% | [5]; [8] 21% | [5]; [9] 33% | [5]; at 50.0 µM 69% | [7]; [8] 24% | [7]; [9] 44%
